Consider eight compounds from PubChem BioAssay (NCATS).

Results filed as inconclusive are left out. Values without a mark were called inactive. The source made the active and inactive calls. Calls come from the whole dose curve; as a rule, active = well fitted cell-killing curve with a large enough effect; inconclusive = small, poorly fitted or top-dose-only effect, or effect the other way; inactive = no such curve, though single readings can be large or run the other way.
Potency is the fitted concentration of half-maximal effect.

This test can be described thus: Viability qHTS for spleen associated tyrosine kinase inhibitor (SYKi) drug resistant MV4-11 cells (AID 1963824). Note: nearly all actives have a fitted effect of over 35% in size. Conditions: SYKi-resistant MV4-11 viability, CellTiter-Glo, 72 h; series mostly up to 45 µM; viability, % of control: at the top concentration. Summed up: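 SYK inhibitor-resistant MV4-11 AML cells, 500 per well, added to predispensed compounds and incubated 72 hr at 37 C, 5% CO2. Viability measured by CellTiter-Glo luminescence after 10 min at room temperature.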
For `Cc1c(C(=O)Nc2ccc(Oc3ccnc4[nH]cc(-c5ccccc5)c34)c(F)c2)c(=O)n(-c2ccc(F)cc2)n1C`, the Potency was 0.0206 µM (active). As for `COc1ccc(C[C@H]2COC(=O)[C@@H]2Cc2ccc(O[C@@H]3O[C@H](CO)[C@@H](O)[C@H](O)[C@H]3O)c(OC)c2)cc1OC`, the Potency is 1.42 µM (active). With `OC[C@H]1O[C@@H](O[C@H]2[C@H](OCc3ccccc3)O[C@H](CO[C@@H]3OC[C@@H](O)[C@H](O)[C@H]3O)[C@@H](O)[C@@H]2O)[C@H](O)[C@@H](O)[C@@H]1O`, the “viability, % of control” value is 72.1% [at 17.3 µM]. On to `CO[C@H]1/C=C/[C@@](C)(O)/C=C/C(=O)O[C@H](C)[C@@H](C)CC/C=C/1C`, for which the Potency was 12.8 µM (active). `C=C1C(=O)OC2CC(COC(=O)C(C)C)=C(C(C)CCCOC(C)=O)[C@@H](OC(C)=O)C12` (stereo partly drawn): the Potency is 8.93 µM (active). On to `CC(C)(C)c1ccc(-c2nc3ccccc3[nH]2)cc1`, for which the Potency was 3.99 µM (active). `O=C(Nc1ncc(SCCN2CCCC2)s1)C1(c2ccc(S(=O)(=O)C3CC3)cc2)CC1C1CCCCC1` (stereo not drawn): the Potency was 8.2 µM (active). Consider `CCCCCCCCn1cc(CN(CC)CC)c2cc(-c3cnc(N)nc3)ccc21`, for which the Potency was 2.59 µM (active).
